Structures are written as SMILES. The panel holds about 83,000 compounds, 20% with a hit somewhere; the sample as a whole holds those more often.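 Values shown are percent growth following 48 h exposure of cells in 96-well plates to a single concentration of compound; below 10 was considered active.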 A number with no mark means an inactive call. Activity calls are given as the source filed them.

We go through 13 compounds from PubChem BioAssay (NCI).

Test systems include HT29 colon; SNB-75 CNS; SNB-19 CNS; U251 CNS; PC-3 prostate; SK-MEL-5 melanoma; UACC-62 melanoma; LOX IMVI melanoma; SK-MEL-28 melanoma; SK-MEL-2 melanoma.
What all share (experiment): NCI-60 one-dose screen, 48 h (100 = growth as untreated, 0 = no growth, -100 = all killed)
What all share (conditions): 10 µM unless noted

In the case of `CCOC(=O)c1c(Nc2ccccc2)nn2c(-c3ccco3)c(C#N)cnc12`, the growth was 100% in the experiment on HT29 colon; 30.5% in the experiment with SNB-75 CNS; 78.3% in the experiment on SNB-19 CNS; 109% with U251 CNS; 86.4% in the experiment on PC-3 prostate; 91.3% with SK-MEL-5 melanoma. Moreover, the growth is 91% in the experiment on UACC-62 melanoma, 81.4% in the experiment with LOX IMVI melanoma, 90.6% in the experiment with SK-MEL-28 melanoma and 90.3% in the experiment on SK-MEL-2 melanoma.

Regarding `COc1cc2nc(-c3ccc(C)cc3)cc(OCCCNCC3CCCO3)c2cc1OC` (stereo unspecified), the growth in the experiment with HT29 colon was 21.3%; in the experiment with SNB-75 CNS it was 80.7%; with SNB-19 CNS it was 92.1%; in the experiment on U251 CNS it was 66.7%; in the experiment with PC-3 prostate it was 66.3%; in the experiment with SK-MEL-5 melanoma, 77.7%. The growth in the experiment with UACC-62 melanoma is 96.6%; in the experiment on LOX IMVI melanoma it was -32.2% (active); in the experiment on SK-MEL-28 melanoma it was 68.1%; in the experiment with SK-MEL-2 melanoma, 112%.

On to `COc1ccc(-c2cc(C(=O)N=Nc3c(O)[nH]c4ccccc34)c3ccccc3n2)cc1OC`, for which the growth was 102% in the experiment on HT29 colon; 92% in the experiment with SNB-75 CNS; 97.9% in the experiment with SNB-19 CNS; 95.3% with U251 CNS; 91.6% with PC-3 prostate; 97.3% in the experiment on SK-MEL-5 melanoma. The growth is 91.5% with UACC-62 melanoma, 105% in the experiment on LOX IMVI melanoma, 98.1% with SK-MEL-28 melanoma and 107% in the experiment on SK-MEL-2 melanoma.

As for `Cc1cccc2sc(/N=C(\N)C(Br)Br)nc12`, the growth was -30.4% (active) with HT29 colon; 7.62% (active) in the experiment on SNB-75 CNS; 46.8% with SNB-19 CNS; 9.02% (active) in the experiment on U251 CNS; 40.8% in the experiment with PC-3 prostate; 51.4% in the experiment on SK-MEL-5 melanoma. Moreover, the growth with UACC-62 melanoma was 22%; in the experiment with LOX IMVI melanoma it was -86% (active); in the experiment on SK-MEL-28 melanoma, 38.4%; with SK-MEL-2 melanoma, 5.61% (active).

Turning to `O=C(CSc1nc2sc3c(c2c(=O)n1-c1ccc(Cl)cc1)CCCC3)N/N=C/c1ccc(F)cc1`, the growth is 60.6% with HT29 colon; 107% with SNB-75 CNS; 101% with SNB-19 CNS; 67.1% in the experiment with U251 CNS; 87.1% with PC-3 prostate; 103% with SK-MEL-5 melanoma. Moreover, the growth is 97% with UACC-62 melanoma, 95.9% in the experiment on LOX IMVI melanoma and 108% in the experiment with SK-MEL-28 melanoma.

As for `OC1CCN(CCCOc2c3ccc(Cl)cc3nc3c2oc2ccc(Cl)cc23)CC1`, the growth is -86% (active) in the experiment with HT29 colon; 14.9% in the experiment on SNB-75 CNS; 29.5% with SNB-19 CNS; -93.5% (active) in the experiment with U251 CNS; 21% in the experiment on PC-3 prostate; -7.79% (active) in the experiment on SK-MEL-5 melanoma. Besides, the growth is -68.4% (active) in the experiment on UACC-62 melanoma, -92.9% (active) in the experiment with LOX IMVI melanoma, -84.5% (active) with SK-MEL-28 melanoma and 50.6% in the experiment with SK-MEL-2 melanoma.

Regarding `CN(C)CCCNc1c2ccccc2nc2c1oc1ccc(Cl)cc12`, the growth in the experiment with HT29 colon is -34% (active); with SNB-75 CNS it was 37.5%; in the experiment on SNB-19 CNS, 43.3%; with U251 CNS it was 33.4%; in the experiment with PC-3 prostate, 47.2%; in the experiment on SK-MEL-5 melanoma, 47.9%. Also, the growth was 52.1% in the experiment with UACC-62 melanoma, -86.5% (active) in the experiment on LOX IMVI melanoma, 43.8% in the experiment on SK-MEL-28 melanoma and 70.8% with SK-MEL-2 melanoma.

Regarding `Cc1nc2cnc(N)c(C#Cc3cncc(C(=O)Nc4ccc(Cl)c(C(F)(F)F)c4)c3)c2nc1C`, the growth in the experiment on HT29 colon is 31.5%; with SNB-75 CNS, 44.6%; in the experiment on SNB-19 CNS, 90%; with U251 CNS, 77.4%; in the experiment with PC-3 prostate it was 85.3%; in the experiment on SK-MEL-5 melanoma, 86.9%. Besides, the growth in the experiment on UACC-62 melanoma is 39.7%; in the experiment on LOX IMVI melanoma, -77.4% (active); in the experiment on SK-MEL-28 melanoma, 44.4%; in the experiment on SK-MEL-2 melanoma it was 14.4%.

In the case of `CCN1CCN(/C(=N\c2sc(-c3ccccc3)nc2-c2ccccc2)c2ccccc2)CC1`, the growth is 32.6% with HT29 colon; 89.1% in the experiment on SNB-75 CNS; 84.8% with SNB-19 CNS; 67.4% in the experiment with U251 CNS; 65.8% in the experiment on PC-3 prostate; 93.4% in the experiment with SK-MEL-5 melanoma. The values for the growth in the experiment on UACC-62 melanoma, in the experiment with LOX IMVI melanoma and in the experiment on SK-MEL-28 melanoma were 55.3%, 80.1% and 80.6%, respectively.

Consider `CS(=O)(=O)c1ccc(-n2cc(/C=C/C(=O)c3ccc(NC(=O)CO[N+](=O)[O-])cc3)c(-c3ccc(Cl)cc3)n2)cc1`, for which the growth with HT29 colon was 108%; with SNB-75 CNS, 111%; with SNB-19 CNS it was 84.9%; with U251 CNS it was 92.9%; with PC-3 prostate, 96.2%; in the experiment with SK-MEL-5 melanoma, 98.4%. Moreover, the results for the growth in the experiment on UACC-62 melanoma, in the experiment on LOX IMVI melanoma and in the experiment with SK-MEL-28 melanoma were 83.3%, 96.9% and 66.1%, respectively.

Consider `Cc1nc(-c2cc3ccccc3oc2=O)ccc1C(=O)/C=C/c1ccc(N2CCOCC2)cc1`, for which the growth with HT29 colon is 80.4%; in the experiment with SNB-75 CNS, 58.9%; with SNB-19 CNS it was 79.9%; with U251 CNS, 89.8%; in the experiment with PC-3 prostate, 86.6%; in the experiment with SK-MEL-5 melanoma it was 71.5%. The growth was 52.1% in the experiment on UACC-62 melanoma, 31.3% in the experiment with LOX IMVI melanoma and 72.8% in the experiment on SK-MEL-28 melanoma.

Turning to `COc1ccc(-c2nc3ccc(-c4nnc(SCC(=O)Nc5ccc(C(=O)/C=C/c6ccccc6)cc5)o4)cc3[nH]2)cc1OC`, the growth with HT29 colon is 103%; in the experiment with SNB-75 CNS, 90.3%; in the experiment with SNB-19 CNS, 107%; in the experiment with U251 CNS, 93.2%; in the experiment with PC-3 prostate, 101%; with SK-MEL-5 melanoma it was 95.5%. For the same compound, the growth with UACC-62 melanoma is 95%; in the experiment on LOX IMVI melanoma it was -11.8% (active); in the experiment on SK-MEL-28 melanoma, 105%; in the experiment on SK-MEL-2 melanoma it was 108%.

With `Clc1ccc2c(NCCCn3ccnc3)c3oc4ccccc4c3nc2c1`, the growth with HT29 colon is 19.4%; with SNB-75 CNS it was 47.8%; in the experiment on SNB-19 CNS it was 57.1%; with U251 CNS, 19.6%; with PC-3 prostate, 47.9%; in the experiment with SK-MEL-5 melanoma it was 76%. For the same compound, the growth was 66.1% with UACC-62 melanoma, 14.4% in the experiment with LOX IMVI melanoma, 68.2% in the experiment on SK-MEL-28 melanoma and 84.9% in the experiment on SK-MEL-2 melanoma.
